# Experimental data: ChEMBL document CHEMBL3988442, “University of Dundee, Small-Polar-MMV Screening Library” (2021)
# Out of some 69,000 compounds screened, about 1,000 (1.4%) showed an effect of 50% or more. The list comes from a sample in which strong results are over-represented; it also holds similar structures and randomly drawn compounds.
# System: Leishmania donovani
# Experiment: Leishmania intramacrophage assay
# Assay type: functional, organism-based
# Parameters: scale not given: in the data most compounds retested in dose-response had high values
structure (smiles),measurement,setting,value
Cn1ccnc1Sc1ccc(S(N)(=O)=O)cn1,Percent Effect,"30.3 µM, […]",-16.43%
CN1CCN(S(=O)(=O)c2ccc(Sc3nccn3C)nc2)CC1,Percent Effect,"30.3 µM, […]",0.3902%
Cl.Cn1ccnc1Sc1ccc(N)cn1,Percent Effect,"30.3 µM, […]",50.34%
COC(=O)CC1C(=O)NCCN1c1nc2c(s1)c(C)nn2C (centres undefined),Percent Effect,"30.3 µM, […]",6.396%
COc1ccc2c(O)c(NC(=O)NCC3CC3)cnc2c1,Percent Effect,"30 µM, 30.03 µM",-30.24%
C=Cc1ccc(CN2C(=O)C3(CCNCC3)Nc3ccccc32)cc1,Percent Effect,"30.3 µM, […]",98.05%
CC(C)c1ccc(CN2C(=O)C3(CCNCC3)Nc3ccccc32)cc1,Percent Effect,"30.3 µM, […]",100.4%
N#Cc1cccc(CN2C(=O)C3(CCNCC3)Nc3ccccc32)c1,Percent Effect,"30.3 µM, […]",37.63%
Cl.O=C1CC2(CCNCC2)C(=O)N1Cc1ccc(F)cc1,Percent Effect,"30.3 µM, […]",26.47%
NC(=O)c1ccc(CN2C(=O)C3(CCNCC3)Nc3ccccc32)cc1,Percent Effect,"30.3 µM, […]",29.82%
C=Cc1ccc(CN2CCCC3(CNC(=O)c4ccccc4O3)C2)cc1 (centres undefined),Percent Effect,"30.3 µM, […]",-7.721%
O=C(O)C(F)(F)F.O=S(=O)(N[C@@H]1CCO[C@]2(CCN(CC3CCOCC3)C2)C1)C1CC1,Percent Effect,"30.3 µM, […]",12.64%
Cn1cc(C(=O)NCc2cn3c(n2)CN(Cc2ccccn2)CC3)cn1.O=C(O)C(F)(F)F.O=C(O)C(F)(F)F,Percent Effect,"30 µM, 30.03 µM",26.85%
Cn1cccc1C(=O)NCc1cn2c(n1)CN(Cc1ccccn1)CC2.O=C(O)C(F)(F)F.O=C(O)C(F)(F)F,Percent Effect,"30.3 µM, […]",52.64%
Cn1cccc1C(=O)NCc1cn2c(n1)CN(Cc1cccnc1)CC2.O=C(O)C(F)(F)F.O=C(O)C(F)(F)F,Percent Effect,"30.3 µM, […]",5.106%
O=C(c1cccc2[nH]ccc12)N1CCC2(CCOC2)C1 (centres undefined),Percent Effect,"30.3 µM, […]",24.57%
Cc1cnc(N2CCOCC3(CCN(c4ccccn4)C3)C2)nc1.O=C(O)C(F)(F)F.O=C(O)C(F)(F)F (centres undefined),Percent Effect,"30.3 µM, […]",-8.514%
CCc1c(C)sc2nc3n(CCN4CCOCC4)nc(SC)n3c(=O)c12,Percent Effect,"30.3 µM, […]",9.764%
CCc1c(C)sc2nc3n(CCN4CCCCC4)nc(SC)n3c(=O)c12,Percent Effect,"30.3 µM, […]",50.52%
CCc1c(C)sc2nc3n(CCN(C)C)nc(SC)n3c(=O)c12,Percent Effect,"30.3 µM, […]",24.34%
CCn1cc(Br)c(C(=O)NCc2cccnc2)n1,Percent Effect,"30 µM, 30.03 µM",0.8694%
N#Cc1cnc(N2CCC3(CC2)OCCO3)nc1N,Percent Effect,"30.3 µM, […]",39.63%
Cc1cccc(-c2noc(CN3CCC(N4CCNC4=O)CC3)n2)c1,Percent Effect,"30 µM, 30.03 µM",37%
Cc1ccccc1-c1noc(CN2CCC(N3CCNC3=O)CC2)n1,Percent Effect,30 µM,45.33%
O=C1NCCN1C1CCN(Cc2nc(-c3ccsc3)no2)CC1,Percent Effect,30 µM,51.47%
Cc1ccc(-c2noc(CN3CCC(N4CCNC4=O)CC3)n2)cc1,Percent Effect,30 µM,33.86%
O=C1NCCN1C1CCN(Cc2nc(-c3ccccc3)no2)CC1,Percent Effect,30 µM,51.92%
O=C1NCCN1C1CCN(Cc2nc(-c3ccoc3)no2)CC1,Percent Effect,"30 µM, 30.03 µM",14.49%
NC(=O)C1CCCN1C(=O)c1cccc2c1OCO2 (centres undefined),Percent Effect,"30.3 µM, […]",-0.4744%
CCC(NC(=O)C1CC1)c1ccccc1OCC(=O)N1CCCC1 (centres undefined),Percent Effect,30 µM,-1.247%
CNC(=O)C1CN(C)CCN(C(=O)CCn2nnc3ccccc32)C1 (centres undefined),Percent Effect,"30.3 µM, […]",12.96%
CN(C)c1ccc(C2CC(=O)Nc3c2cnn3Cc2ccco2)cc1 (centres undefined),Percent Effect,"30.3 µM, […]",7.757%
CCN(Cc1c(F)cccc1Cl)c1cc(C2CCNCC2)nc(C)n1,Percent Effect,"30.3 µM, […]",100.4%
Cc1nc(-c2ccc(F)cc2)cc(C2CCNCC2)n1,Percent Effect,"30.3 µM, […]",99.23%
Cc1nc(C2CCNCC2)cc(N(C)CCc2cn[nH]c2)n1,Percent Effect,"30.3 µM, […]",2.569%
Cc1nc(C2CCNCC2)cc(N(C)Cc2cc3cc(F)ccc3[nH]2)n1,Percent Effect,"30.3 µM, […]",78.55%
Cc1nc(-c2ccc(F)c(F)c2)cc(C2CCNCC2)n1.Cl,Percent Effect,"30.3 µM, […]",47.49%
COc1ccc2[nH]c(CNc3cc(C4CCNCC4)nc(C)n3)cc2c1,Percent Effect,"30.3 µM, […]",-59.5%
CCN(Cc1ccncc1)c1cc(C2CCNCC2)nc(C)n1,Percent Effect,"30.3 µM, […]",4.844%
Cc1c(CN(C)c2cc(C3CCCNC3)ncn2)[nH]c2ccccc12 (centres undefined),Percent Effect,"30.3 µM, […]",16.72%
CCN(Cc1ccncc1)c1cc(C2CCCNC2)nc(C)n1 (centres undefined),Percent Effect,"30.3 µM, […]",-18.58%
Cc1ccc(-c2cc(C3CCNCC3)nc(C)n2)cc1.Cl,Percent Effect,"30.3 µM, […]",14.23%
CN(Cc1cc2cc(F)ccc2[nH]1)c1cc(C2CCCNC2)ncn1 (centres undefined),Percent Effect,"30.3 µM, […]",78.22%
CN(Cc1cc2cc(F)ccc2[nH]1)C(=O)C1CC(=O)N(C2CCCC2)C1 (centres undefined),Percent Effect,"30.3 µM, […]",9.704%
CN(C)c1ccc(NC(=O)c2cccc(N(C)C)c2)nc1,Percent Effect,"30.3 µM, […]",-2.123%
CCC(Nc1nc(C)nc2c1cnn2C)c1ncnn1CC (centres undefined),Percent Effect,"30.3 µM, […]",26.92%
O=C(CCn1ccc2cc(Br)ccc21)/N=c1\[nH]nc(C2CCCO2)s1 (centres undefined),Percent Effect,"30.3 µM, […]",4.273%
Cc1ccoc1-c1nnc(CNCC2CCCN2c2cccnn2)o1 (centres undefined),Percent Effect,"30 µM, 30.03 µM",-17.44%
COCCN(C)C[C@@H]1CN(C(=O)c2ccc(C)cc2)C[C@@H]1CO,Percent Effect,"30.3 µM, […]",11.58%
CN1CCCC2(CCN(C(=O)Cn3ncc4ccccc4c3=O)C2)C1=O (centres undefined),Percent Effect,"30.3 µM, […]",-13.05%
Cc1ccc(CN2CCN(CC(=O)N(C)C)[C@@H]3CS(=O)(=O)C[C@@H]32)cc1C,Percent Effect,"30.3 µM, […]",18.74%
COc1ccc(-c2noc(C(N)CCSC)n2)cc1 (centres undefined),Percent Effect,"30.3 µM, […]",-25.69%
N[C@H]1CN(CCCOc2ccccc2)C[C@@H]1C1CC1,Percent Effect,"30.3 µM, […]",66.02%
N[C@H]1CN(CCOc2ccc(F)cc2)C[C@@H]1C1CC1,Percent Effect,"30.3 µM, […]",44.73%
NC(=O)c1ccc(OCCCN2C[C@H](C3CC3)[C@@H](N)C2)cc1,Percent Effect,"30.3 µM, […]",42.52%
COCc1nn(C(C)C)c2c1CCN(Cc1nccs1)C2.O=C(O)C(F)(F)F,Percent Effect,"30.3 µM, […]",-18.46%
Cc1c(C2CCOC(C)(C)C2)nc(N)c(C#N)c1-c1ccc(O)cc1 (centres undefined),Percent Effect,"30.3 µM, […]",-5.002%
CCCc1c(C2CCOC(C)(C)C2)nc(N)c(C#N)c1-c1cnn(C)c1 (centres undefined),Percent Effect,"30.3 µM, […]",65.78%
CCn1cc(-c2c(C)c(C3CCOC(C)(C)C3)nc(N)c2C#N)cn1 (centres undefined),Percent Effect,"30.3 µM, […]",20.42%
CC(C)Oc1ccc(CN2CCC(c3n[nH]c4ncccc34)CC2)cc1,Percent Effect,"30.3 µM, […]",1.844%
Cc1ccc(N2CCN(c3ccccc3C)CC2C)nn1 (centres undefined),Percent Effect,"30.3 µM, […]",9.128%
Cc1ccccc1N1CCN(c2cc(N(C)C)ncn2)C(C)C1 (centres undefined),Percent Effect,"30.3 µM, […]",15.61%
Cc1ccccc1N1CCN(c2ccncn2)C(C)C1 (centres undefined),Percent Effect,"30.3 µM, […]",61.35%
Cc1nn(C)c(C)c1CN(C)c1nc(C2CCCC2)nc2c1cnn2C,Percent Effect,"30.3 µM, […]",17.71%
CN1CCC(c2n[nH]c3ncccc23)C1.O=CO (centres undefined),Percent Effect,"30.3 µM, […]",16.17%
CCc1cnc(CN(C(C)=O)C2CCN(CC(=O)N3CCCC3)C2)o1 (centres undefined),Percent Effect,30 µM,28.38%
Cc1cc(NCCN)nc2ccccc12.O=[N+]([O-])O,Percent Effect,"30.3 µM, […]",54.09%
Cc1cc(NCCS(C)(=O)=O)nc2ccccc12,Percent Effect,"30.3 µM, […]",25.68%
Cc1cc(NCCCNS(C)(=O)=O)nc2ccccc12,Percent Effect,"30.3 µM, […]",-8.515%
CC(C)c1nc(CN(C)C(=O)c2cn3ccsc3n2)cs1,Percent Effect,"30.3 µM, […]",-3.628%
CC(=O)Nc1nc(CS(=O)(=O)CCCc2ccccc2)cs1,Percent Effect,"30.3 µM, […]",22.96%
CCC(C)CS(=O)(=O)NCCc1csc(N2CCCC2)n1 (centres undefined),Percent Effect,"30.3 µM, […]",43.99%
CC(C)(C)CCS(=O)(=O)NCCc1csc(N2CCCC2)n1,Percent Effect,"30.3 µM, […]",30.66%
CCCC(C)CS(=O)(=O)NCCc1csc(N2CCCC2)n1 (centres undefined),Percent Effect,"30.3 µM, […]",65.07%
COc1ccc(C)cc1NC(=O)Nc1cnc(N2CCN(C)CC2)nc1,Percent Effect,"30 µM, 30.03 µM",50.02%
C[C@@H]1CN(Cc2cccc(F)c2)C[C@]12CCN(Cc1cccnc1)C2=O.O=C(O)C(F)(F)F.O=C(O)C(F)(F)F,Percent Effect,"30.3 µM, […]",-0.6911%
Cn1ccc(NC(=O)Cc2ccccc2F)n1,Percent Effect,"30.3 µM, […]",-10.05%
Cc1nnc(N2CCO[C@H]3[C@@H](OCc4ccccn4)CC[C@@H]32)s1.O=C(O)C(F)(F)F.O=C(O)C(F)(F)F,Percent Effect,"30.3 µM, […]",-5.183%
Cc1ccc(-c2cc(C(F)(F)F)nc(N3CCOCC3)n2)s1,Percent Effect,"30.3 µM, […]",2.404%
Cc1[nH]c2ccc(C#N)cc2c1CCNc1ncnc2c1CCNCC2,Percent Effect,"30.3 µM, […]",16.81%
CN1CC[C@@H]2[C@@H](CO[C@H]2CNC(=O)c2nccn2C)C1.O=C(O)C(F)(F)F,Percent Effect,"30.3 µM, […]",58.2%
COc1ncccc1C(=O)N1CCC2(CC1)CC(OC)CO2.O=C(O)C(F)(F)F (centres undefined),Percent Effect,"30.3 µM, […]",56.73%
O=C(NCC1CC1)Nc1cccc(N2CCN(CC3CC3)CC2)c1,Percent Effect,"30 µM, 30.03 µM",-6.352%
CCCOc1ccc(Cl)cc1CNc1ncnc2oc(C)nc12,Percent Effect,"30.3 µM, […]",22.92%
CN(C)c1ccnc(N2CCC(NCCOc3ccccc3)CC2)n1,Percent Effect,"30.3 µM, […]",79.37%
O=C1CC2(CCN(Cc3ccc4cccc(O)c4n3)CC2)CN1,Percent Effect,"30.3 µM, […]",0.5464%
Cc1cc(NCc2ccc(S(N)(=O)=O)cc2)nc(C)n1,Percent Effect,"30.3 µM, […]",22.51%
Cc1ccccc1-n1cc(CNc2ncnc3c2CCNCC3)cn1,Percent Effect,"30.3 µM, […]",29.71%
O=C(Nc1cccc(N2CCN(CC3CC3)CC2)c1)C1CCCO1 (centres undefined),Percent Effect,"30.3 µM, […]",25.21%
O=C(O)C(F)(F)F.O=C(c1ccccc1)N1CCC[C@]2(C[C@@H](Oc3ncccc3F)CO2)C1,Percent Effect,"30.3 µM, […]",-17.71%
Cc1nc(C2CCCNC2)cc(N(C)CCc2ccccc2)n1 (centres undefined),Percent Effect,"30.3 µM, […]",66.58%
CCC(CNc1ncnc2oc(C)nc12)Cc1ccccc1 (centres undefined),Percent Effect,"30.3 µM, […]",45.54%
O=C(c1cocn1)N1CCC2(CC1)CC(OCC1CC1)CO2 (centres undefined),Percent Effect,"30.3 µM, […]",52.58%
CC(=O)N1CCC(c2ccnc(Nc3cc(C(F)(F)F)ccn3)n2)C1 (centres undefined),Percent Effect,"30.3 µM, […]",43.14%
O=C(O)c1cnc(OCC2CC2)c(Br)c1,Percent Effect,"30.3 µM, […]",4.629%
Cc1ncn(CCNC(=O)Nc2ccc(F)c(Cl)c2)c(=O)c1C,Percent Effect,"30.3 µM, […]",0.8424%
Cc1cc(C)n(CC(C)Nc2ncnc3c2CCNC3)n1 (centres undefined),Percent Effect,"30.3 µM, […]",-4.806%
Cc1noc([C@@]23CCO[C@@H]2CCN(C(=O)C2CCOCC2)C3)n1,Percent Effect,"30 µM, 30.03 µM",-29.55%
CCCOCCn1ncc(N2CCc3ccccc3C2)cc1=O,Percent Effect,"30.3 µM, […]",-24.62%
Cc1ccsc1CNCCCOc1ccccn1,Percent Effect,"30.3 µM, […]",-17.78%
Cc1noc(C)c1CN(C)C(=O)Cn1c(=O)n(C)c2ccccc21,Percent Effect,"30.3 µM, […]",12.61%
O=C(O)C(F)(F)F.O=C(O)C(F)(F)F.O=C1NC2(CCN(Cc3cccs3)CC2)CC1c1ccncc1 (centres undefined),Percent Effect,"30.3 µM, […]",15.69%
Cc1noc(CN(C)C(=O)c2n[nH]c(N)c2-c2ccccc2)n1,Percent Effect,"30.3 µM, […]",-0.6486%
NCCc1nc(N(Cc2cncs2)C2CC2)c2ccccc2n1,Percent Effect,"30.3 µM, […]",-1.942%
